According to the antibiotic and cytotoxicity screens of Wong et al. (2023):
About 3,300 (8.5%) of roughly 39,000 compounds were called active. Many of the other results were omitted from the sample, so actives are more common in it than they were.

tested on: HepG2; test: cytotoxicity call (relative viability < 0.9); details: 10 µM

Compound | cytotoxicity call
COCC(=O)N1C[C@H](C)[C@@H](OC)CN(C)C(=O)c2cc(NC(=O)c3cc(C)on3)ccc2OC[C@H]1C | inactive
FC(F)(F)Oc1ccccc1 | inactive
CCN(CC)c1ccc(N2CC=C[C@@]34O[C@@H]5/C=C\CCCOC(=O)[C@@H]5[C@H]3C(=O)N(CCCCCCO)[C@@H]4C2=O)cc1 | inactive
C/C=C/c1ccc2c(c1)O[C@H](CN(C)S(=O)(=O)c1ccccc1OC)[C@H](C)CN([C@H](C)CO)S2(=O)=O | inactive
C=C(C)CNc1nc(-c2ccccc2)c(-c2ccccc2)s1 | inactive
C=CCOC(=O)[C@@H]1[C@H]2C(=O)O[C@H](c3ccccc3)[C@H](c3ccccc3)N2[C@H](c2ccc(OCCOC(=O)[C@H]3C[C@H]4C(=O)NCC(=O)N4[C@H]3c3ccc(O)cc3)cc2)[C@@]12C(=O)Nc1ccccc12 | inactive
CO[C@H]1CN(C)C(=O)c2cc(NC(=O)Nc3ccc(Cl)cc3)ccc2OC[C@@H](C)N(C(=O)Nc2c(C)noc2C)C[C@@H]1C | inactive
C[C@@H]1CCCCO[C@@H](CN(C)C(=O)NC2CCCCC2)[C@@H](C)CN([C@H](C)CO)C(=O)c2cc(NC(=O)NC3CCCCC3)ccc2O1 | inactive
C[C@@H]1CCCCO[C@H](CN(C)C(=O)C2CCCCC2)[C@@H](C)CN([C@@H](C)CO)C(=O)c2cc(NC(=O)Nc3ccc(F)cc3)ccc2O1 | active
Cc1noc(C)c1NC(=O)Nc1ccc2c(c1)CC(=O)N([C@H](C)CO)C[C@H](C)[C@@H](CN(C)C(=O)NC(C)C)O2 | inactive
COc1cc(O)cc(O)c1C(=O)c1ccccc1 | active
Cc1ccc(S(=O)(=O)N(C)C[C@H]2Oc3ccc(NC(=O)CCN4CCOCC4)cc3CC(=O)N([C@H](C)CO)C[C@@H]2C)cc1 | inactive
C[C@@H]1CN([C@H](C)CO)C(=O)c2cc(NC(=O)Cn3cnnn3)ccc2O[C@@H]1CN(C)CC1CC1 | inactive
C[C@@H]1CN([C@@H](C)CO)C(=O)Cc2cc(NS(=O)(=O)c3ccccc3)ccc2O[C@@H]1CN(C)S(=O)(=O)c1cn(C)cn1 | inactive
CCCC#Cc1ccc2c(c1)O[C@H](CN(C)S(=O)(=O)c1cccc(F)c1)[C@@H](C)CN([C@H](C)CO)S2(=O)=O | inactive
C[C@@H]1CCCCO[C@H](CN(C)C)[C@H](C)CN([C@@H](C)CO)C(=O)c2cc(NC(=O)Nc3ccc(C(F)(F)F)cc3)ccc2O1 | active
C[C@@H]1CN([C@H](C)CO)C(=O)c2c(c3ccccc3n2C)-c2ccccc2CO[C@H]1CN(C)C(=O)Nc1cccc(F)c1 | inactive
COc1ccc(NC(=O)N(C)C[C@H]2Oc3ccc(NC(=O)Cn4cnnn4)cc3CC(=O)N([C@H](C)CO)C[C@H]2C)cc1 | inactive
Cc1ccc(S(=O)(=O)Nc2ccc3c(c2)C(=O)N([C@@H](C)CO)C[C@@H](C)[C@H](CN(C)C(=O)C2CCCCC2)OCCCC[C@@H](C)O3)cc1 | inactive
COc1ccc(NC(=O)Nc2cccc3c2O[C@H](CN(C)C(=O)Nc2cccc4ccccc24)[C@H](C)CN([C@@H](C)CO)C3=O)cc1 | inactive

Compound | cytotoxicity call
C[C@H](CO)N1C[C@H](C)[C@@H](CN(C)Cc2ccccc2)Oc2c(NC(=O)c3cnccn3)cccc2C1=O | inactive
C[C@@H]1CCCCO[C@H](CN(C)S(=O)(=O)c2ccc(F)cc2)[C@@H](C)CN([C@H](C)CO)C(=O)c2cc(NS(C)(=O)=O)ccc2O1 | inactive
COc1ccc(NC(=O)Nc2ccc3c(c2)C(=O)N([C@@H](C)CO)C[C@H](C)[C@@H](CN(C)S(=O)(=O)c2cccs2)OCCCC[C@@H](C)O3)cc1 | active
C[C@@H]1CCCCO[C@H](CN(C)C(=O)Nc2ccc(F)cc2)[C@H](C)CN([C@@H](C)CO)C(=O)c2cc(NC(=O)CCC(F)(F)F)ccc2O1 | inactive
C[C@@H]1CN([C@@H](C)CO)C(=O)c2cccc(NC(=O)Nc3ccccc3)c2O[C@@H]1CN(C)Cc1ccc(-c2ccccc2)cc1 | active
C[C@H](CO)N1C[C@H](C)[C@H](CN(C)S(C)(=O)=O)Oc2ccc(NC(=O)c3ccncc3)cc2CC1=O | inactive
C[C@@H]1CCCCO[C@@H](CN(C)Cc2ccc(C(F)(F)F)cc2)[C@H](C)CN([C@H](C)CO)C(=O)c2cc(NC(=O)Nc3ccc4c(c3)OCO4)ccc2O1 | active
C[C@@H]1CN([C@H](C)CO)C(=O)c2cc(NC(=O)CCCCCC(=O)Nc3ccccc3N)ccc2O[C@@H]1CN(C)Cc1ccc(Oc2ccccc2)cc1 | active
O=C1CN(S(=O)(=O)Cc2ccccc2)C[C@H]2[C@@H](c3ccc(C#Cc4ccc(F)cc4)cc3)[C@@H](CO)N12 | inactive
C[C@@H]1CCCCO[C@@H](CN(C)CC2CCCCC2)[C@@H](C)CN([C@H](C)CO)C(=O)c2cc(NC(=O)Nc3ccc(F)cc3)ccc2O1 | inactive
C[C@@H]1CCCCO[C@@H](CN(C)CC2CC2)[C@H](C)CN([C@H](C)CO)C(=O)c2cc(NC(=O)Nc3ccccc3)ccc2O1 | inactive
C[C@@H]1CN([C@@H](C)CO)C(=O)c2cccc(NC(=O)c3nc4ccccc4s3)c2O[C@@H]1CN(C)C(=O)Nc1ccc(F)cc1 | active
C[C@@H]1CCCCO[C@@H](CN(C)S(=O)(=O)c2ccc(Cl)cc2)[C@H](C)CN([C@@H](C)CO)C(=O)c2cc(NC(=O)Cc3ccccc3)ccc2O1 | inactive
C[C@H]1CN([C@@H](C)CO)C(=O)Cc2cc(NS(=O)(=O)c3cccs3)ccc2O[C@H]1CN(C)S(=O)(=O)c1ccccc1 | inactive
C[C@H](CO)N1C[C@H](C)[C@H](CN(C)C(=O)Nc2ccc(C(F)(F)F)cc2)OCCCC[C@H](C)Oc2ccc(NC(=O)CCC(F)(F)F)cc2C1=O | inactive
CC(C)NC(=O)Nc1ccc2c(c1)C(=O)N([C@H](C)CO)C[C@@H](C)[C@H](CN(C)S(=O)(=O)c1cn(C)cn1)OCCCC[C@H](C)O2 | inactive
Cc1noc(C)c1S(=O)(=O)Nc1ccc2c(c1)CC(=O)N([C@@H](C)CO)C[C@@H](C)[C@@H](CN(C)Cc1ccc3c(c1)OCO3)O2 | inactive
C[C@@H]1CN([C@@H](C)CO)C(=O)c2cc(NS(C)(=O)=O)ccc2O[C@H]1CN(C)C(=O)Nc1ccc(C(F)(F)F)cc1 | inactive
O.O=C(O)C1C(O)CCC2CN3CCc4c([nH]c5ccccc45)C3CC21 (stereo not drawn) | inactive
Cc1noc(C)c1S(=O)(=O)Nc1ccc2c(c1)C(=O)N([C@@H](C)CO)C[C@H](C)[C@@H](CN(C)Cc1ccc(Cl)c(Cl)c1)OCCCC[C@H](C)O2 | inactive

Compound | cytotoxicity call
Cc1ccc(S(=O)(=O)N(C)C[C@@H]2OCCCC[C@@H](C)Oc3ccc(NC(=O)Nc4ccc(F)cc4)cc3C(=O)N([C@H](C)CO)C[C@H]2C)cc1 | active
COc1ccc2c3c(n(c2c1)C)[C@H](CO)N(C[C@]13CN(C1)C(=O)c1ccncc1)C(=O)C1CCCCC1 | inactive
C[C@@H]1CCCCO[C@@H](CN(C)S(=O)(=O)c2cccs2)[C@@H](C)CN([C@H](C)CO)C(=O)c2cc(NC(=O)CCCCCC(=O)Nc3ccccc3N)ccc2O1 | inactive
C[C@H]1CN([C@@H](C)CO)C(=O)Cc2cc(NC(=O)Nc3ccc4c(c3)OCO4)ccc2O[C@@H]1CN(C)Cc1ccc(Cl)c(Cl)c1 | inactive
Cc1ccc(S(=O)(=O)Nc2ccc3c(c2)C(=O)N([C@@H](C)CO)C[C@@H](C)[C@H](CN(C)Cc2ccc(Cl)c(Cl)c2)O3)cc1 | inactive
COc1ccc(S(=O)(=O)Nc2cccc3c2O[C@H](CN(C)CC2CC2)[C@@H](C)CN([C@H](C)CO)C3=O)cc1 | inactive
CCCN(C)C[C@@H]1OCCCC[C@@H](C)Oc2ccc(NC(=O)Nc3ccc(C(F)(F)F)cc3)cc2C(=O)N([C@H](C)CO)C[C@H]1C | inactive
C[C@@H]1CN([C@@H](C)CO)C(=O)c2cc(NC(=O)Nc3ccc(F)cc3)ccc2O[C@@H](C)CCCCO[C@H]1CN(C)S(=O)(=O)c1cccs1 | active
Cc1noc(C)c1NC(=O)N(C)C[C@H]1OCCCC[C@H](C)Oc2ccc(NC(=O)c3ccccc3)cc2C(=O)N([C@@H](C)CO)C[C@@H]1C | inactive
C[C@H](CO)N1C[C@H](C)[C@@H](CN(C)C(=O)C2CC2)OCc2cn(nn2)CCCC1=O | inactive
C[C@@H]1CCCCO[C@H](CN(C)Cc2ccccc2)[C@@H](C)CN([C@@H](C)CO)C(=O)c2cc(NC(=O)Nc3ccc(C(F)(F)F)cc3)ccc2O1 | active
C[C@@H]1CN([C@@H](C)CO)C(=O)c2cc(NC(=O)Nc3ccccc3)ccc2O[C@@H]1CN(C)S(C)(=O)=O | inactive
C[C@@H]1CCCCO[C@@H](CN(C)S(=O)(=O)c2cccs2)[C@@H](C)CN([C@@H](C)CO)C(=O)c2cc(NC(=O)NC3CCCCC3)ccc2O1 | inactive
COc1ccc(OC)c(S(=O)(=O)N2[C@@H]3CC[C@@H](C3)[C@H]2c2nc3cccc(OCc4ccccc4)c3[nH]2)c1 | inactive
COc1ccc(NC(=O)Nc2ccc3c(c2)C(=O)N([C@H](C)CO)C[C@@H](C)[C@H](CN(C)S(=O)(=O)c2ccccc2)OCCCC[C@H](C)O3)cc1 | active
COc1ccc([C@@H]([C@H](Cc2ccccc2)OC(C)=O)N2C[C@H](CC(=O)N(C)C)[C@@H]3C(=NO[C@H]3c3ccccc3)[C@@H]2Cc2ccccc2)cc1 | inactive
C[C@H]1CN([C@@H](C)CO)C(=O)CCCn2nncc2CO[C@H]1CN(C)C(=O)Nc1ccc(C(F)(F)F)cc1 | inactive
Cl.Cl.N=C(N)N | inactive
